About 970 (3.9%) of roughly 25,000 compounds were called active. About 8% were inconclusive and are not listed. The rule behind the calls is not given here. The list comes from a sample in which actives are over-represented; it also holds similar structures and randomly drawn compounds.

Holding throughout (test): Primary Screen for Target Class Profiling of Small Molecule Inhibitors of Methyltransferases
Experiment [1] deals with Catechol O-methyltransferase (Homo sapiens) (UniProt P21964). The following applies: purified enzyme, MTase-Glo SAH luminescence; activity change, negative = inhibition: at 40 µM, stronger effect = lower value; outcome: 40 uM. The text has this: (§1) PI: Matthew D. Hall Ph.D. and Quinlin M. Hanson Ph.D.
(§2) National Center for Advancing Translational Sciences (NCATS)
(§3) National Institute of Health (NIH), Rockville, MD
(§4) Target class profiling (TCP) is a chemical biology approach amenable to investigating understudied biological targets. TCP is achieved by developing a generalizable assay platform and applying it to screen a curated set of compound libraries against representative members of a target class. Small molecule methyltransferases (SMMTase) are a subclass of methyltransferase that act on metabolites to modulate signaling pathways, metabolize xenobiotics, or balance the available methyl pool. We screened four curated libraries totaling 27,574 unique compounds against the SMMTases nicotinamide N-methyltransferase (NNMT), phenylethanolamine N-methyltransferase (PNMT), histamine N-methyltransferase (HNMT), glycine N-methyltransferase (GNMT), catechol O-methyltransferase (COMT), and guanidinoacetate N-methyltransferase (GAMT). The data generated by this TCP can be leveraged for informed tool molecule development. For example, in the associated publication we identified a chemotype of HNMT-selective inhibitors. Additionally, we identified a putative SMMTase-selective inhibitor with potential as a tool molecule for studying broader methyltransferase biology.
(§5) High-through put screening assays were developed at the National Center for Advancing Translational Science (NCATS) for the enzymes NNMT, PNMT, HNMT, GNMT, COMT, and GAMT. Enzymatic activity was measured as a function of SAM cofactor conversion using the MTase Glo kit (Promega) for all enzymes. All assays were performed in 1536-well format with substrates and SAM concentrations at KM values. Enzyme concentration and assay timing were optimized for 10-20% SAM conversion. Initial screening of 27,574 compounds was done as single-point assays using the highest compound concentration (40 uM). […] These compounds were replated in 11-point dose response and assayed against NNMT, PNMT, HNMT, GNMT, COMT, GAMT, and a counter-assay. The IC50 and efficacy (maximal response) values were determined for each dose-response curve. These values are also accounted for in the area under the curve (AUC) values.
(§6) PROTOCOL TABLE (as described by Inglese J, Shamu CE and Guy RK. 2007)
(§7) SEQUENCE No. (e.g., 1, 2, 3, etc.); […] (e.g., Cells, Incubation, Reagent, etc.); VALUE; DESCRIPTION.
(§8) 1; Reagent; 2 uL; SMMTase Enzyme (2x) in reaction buffer, columns 1- 48.
(§9) 2; Reagent; 1 uL; SAM (4x) in reaction buffer, columns 1-48.
(§10) 3; Controls; 23 nL; DMSO in column 4; sinefungin in DMSO (0 uM - 40 uM) in 7-point 1:2 dilution series (n = 2) in column 2.
(§11) 4; Compounds; 23 nL; Columns 5-48.
(§12) 5; Reagent; 1 uL; Substrate (4x) in reaction buffer, columns 2-48.
(§13) 6; Time; 20-30 min; Incubation.
(§14) 7; Reagent; 1 uL; MTase-Glo reagent (5X), columns 1-48.
(§15) 8; Time; 30 min; Incubation.
(§16) 9; Reagent; 5 uL; MTase-Glo Detection reagent, columns 1-48.
(§17) 10; Time; 30 min; Incubation, luminescence evolution.
(§18) 11; Detection; Luminescence; ViewLux uHTS Microplate Imager (PerkinElmer).
(§19) NOTES (numbers refer to Sequence numbers above)
(§20) 1, 2, 5. White Medium Binding Greiner 1536-well plates (Cat #789175-F, Greiner Bio-One, Monroe, NC); Reaction buffer: 50 mM Tris, pH 8.0, 3 mM MgCl2, 1 mM EDTA, 50 mM NaCl, 1 mM DTT, and 0.1 mg/mL BSA. Evaporation was prevented by covering assay plates with metal lids containing holes to allow gas diffusion.
(§21) 1. Six SMMTase were profiled: HNMT, GNMT, PNMT, COMT, NNMT, GAMT
(§22) 5. The corresponding substrate was used for each enzyme: HNMT - 5.3 uM Histamine; GNMT - >500 uM Glycine; PNMT - 16.2 uM Norephinephrine; COMT - 13.7 uM Norephinephrine; NNMT - 3.8 uM Nicotinamide; GAMT - 2.5 uM Guanidinoacetate.6, 8, 10. Room temperature
(§23) 6. Final reaction conditions: 10 nM COMT, 5 uM SAM, 15 uM norepinephrine, 50 mM Tris, pH 8.0, 3 mM MgCl2, 1 mM EDTA, 50 mM NaCl, 1 mM DTT, and 0.1 mg/mL BSA; refer to tables 2 and S1 for specific timing.
8. […]

Experiment [2] addresses Glycine N-methyltransferase (Homo sapiens) (UniProt Q14749). The following applies: purified enzyme, MTase-Glo SAH luminescence; measured here: GNMT inhibition; at 40 µM; stronger effect = lower value.
Text: as §1, §2, §3, §4, §5, §6, §7, §8, §9, §10, §11, §12, §13, §14, §15, §16, §17, §18, §19, §20, §21, §22, §23
8. […]

For experiment [3], the target named is Guanidinoacetate N-methyltransferase (Homo sapiens) (UniProt Q14353). The following applies: purified enzyme, MTase-Glo SAH luminescence; measured here: GAMT inhibition; at 40 µM; stronger effect = lower value.
Text: as §1, §2, §3, §4, §5, §6, §7, §8, §9, §10, §11, §12, §13, §14, §15, §16, §17, §18, §19, §20, §21, §22, §23
8. […]

Experiment [4] addresses Histamine N-methyltransferase (Homo sapiens) (UniProt P50135). To be noted: purified enzyme, MTase-Glo SAH luminescence; measured here: HNMT inhibition; at 40 µM; stronger effect = lower value.
Text: as §1, §2, §3, §4, §5, §6, §7, §8, §9, §10, §11, §12, §13, §14, §15, §16, §17, §18, §19, §20, §21, §22, §23
8. […]

For experiment [5], the target named is Nicotinamide N-methyltransferase (Homo sapiens) (UniProt P40261). To be noted: purified enzyme, MTase-Glo SAH luminescence; measured here: NNMT inhibition; at 40 µM; stronger effect = lower value.
Text: as §1, §2, §3, §4, §5, §6, §7, §8, §9, §10, §11, §12, §13, §14, §15, §16, §17, §18, §19, §20, §21, §22, §23
8. […]

The target in experiment [6] is Phenylethanolamine N-methyltransferase (Homo sapiens) (UniProt P11086). The following applies: purified enzyme, MTase-Glo SAH luminescence; measured here: PNMT inhibition; at 40 µM; stronger effect = lower value.
Text: as §1, §2, §3, §4, §5, §6, §7, §8, §9, §10, §11, §12, §13, §14, §15, §16, §17, §18, §19, §20, §21, §22, §23
8. […]
% is set by controls: 0 for no effect and ±100 for the full control effect.

Sequence of Catechol O-methyltransferase (Homo sapiens) (P21964 whole entry, looked up): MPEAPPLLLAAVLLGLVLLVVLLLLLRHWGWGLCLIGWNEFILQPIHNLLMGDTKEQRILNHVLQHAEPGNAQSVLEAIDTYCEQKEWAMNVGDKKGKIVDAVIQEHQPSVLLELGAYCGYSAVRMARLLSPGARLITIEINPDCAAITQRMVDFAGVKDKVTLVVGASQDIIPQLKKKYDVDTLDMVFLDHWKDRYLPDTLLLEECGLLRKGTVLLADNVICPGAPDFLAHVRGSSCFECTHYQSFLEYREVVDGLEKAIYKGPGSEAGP
Sequence of Glycine N-methyltransferase (Homo sapiens) (Q14749 whole entry, looked up): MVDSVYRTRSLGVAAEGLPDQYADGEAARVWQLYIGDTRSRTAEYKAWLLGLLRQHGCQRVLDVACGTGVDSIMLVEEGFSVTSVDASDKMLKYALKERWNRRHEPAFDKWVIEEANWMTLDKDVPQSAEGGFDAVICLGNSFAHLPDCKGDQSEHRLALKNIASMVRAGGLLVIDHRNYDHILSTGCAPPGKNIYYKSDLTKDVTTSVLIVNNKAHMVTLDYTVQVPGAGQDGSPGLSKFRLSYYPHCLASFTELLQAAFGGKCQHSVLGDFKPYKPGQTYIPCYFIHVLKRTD
Sequence of Histamine N-methyltransferase (Homo sapiens) (P50135 whole entry, looked up): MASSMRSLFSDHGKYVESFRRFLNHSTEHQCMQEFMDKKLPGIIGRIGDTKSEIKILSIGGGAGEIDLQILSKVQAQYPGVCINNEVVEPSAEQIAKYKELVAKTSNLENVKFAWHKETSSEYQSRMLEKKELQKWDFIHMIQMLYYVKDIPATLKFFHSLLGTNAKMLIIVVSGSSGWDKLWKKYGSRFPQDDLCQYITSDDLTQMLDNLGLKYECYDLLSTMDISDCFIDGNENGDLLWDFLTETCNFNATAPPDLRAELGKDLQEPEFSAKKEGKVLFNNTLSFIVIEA
Sequence of Phenylethanolamine N-methyltransferase (Homo sapiens) (P11086 whole entry, looked up): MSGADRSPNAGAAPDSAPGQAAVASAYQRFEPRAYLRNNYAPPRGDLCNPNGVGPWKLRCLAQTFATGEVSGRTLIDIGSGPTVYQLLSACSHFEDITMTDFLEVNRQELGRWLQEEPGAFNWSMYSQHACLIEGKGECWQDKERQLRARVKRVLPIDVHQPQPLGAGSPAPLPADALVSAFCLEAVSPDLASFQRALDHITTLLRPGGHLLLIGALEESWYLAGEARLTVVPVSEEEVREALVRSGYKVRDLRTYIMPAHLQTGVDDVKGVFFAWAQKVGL
Sequence of Nicotinamide N-methyltransferase (Homo sapiens) (P40261 whole entry, looked up): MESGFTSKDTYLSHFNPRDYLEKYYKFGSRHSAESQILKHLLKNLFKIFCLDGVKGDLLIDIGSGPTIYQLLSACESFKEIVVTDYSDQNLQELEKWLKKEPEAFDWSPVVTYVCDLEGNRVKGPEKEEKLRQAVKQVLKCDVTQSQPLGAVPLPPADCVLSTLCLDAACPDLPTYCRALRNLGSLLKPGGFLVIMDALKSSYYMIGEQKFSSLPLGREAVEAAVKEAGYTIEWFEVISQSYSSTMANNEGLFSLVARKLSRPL

With `COCCCn1c(=O)[nH]c2cccnc21`, the activity change, negative = inhibition in experiment [1] is -9.36% (inactive); in experiment [2], -5.17%; in experiment [3] it was -6.2%; in experiment [4], -1.12%; in experiment [5] it was -14.7%; in experiment [6], 9.39%.

As for `CC(C)NC(=O)c1ccccc1OCC1CCCN(Cc2cccnc2)C1` (stereo not given), the activity change, negative = inhibition in experiment [1] is -0.392% (inactive); in experiment [2] it was -1.68%; in experiment [3] it was -10.2%; in experiment [4], -2.4%; in experiment [5], -8.48%; in experiment [6] it was -0.898%.

`Cc1cc2c(cc1S(=O)(=O)NCc1ccc3c(c1)OCO3)n(C)c(=O)n2C`: the activity change, negative = inhibition in experiment [1] is 13.6% (inactive); in experiment [2] it was 12.8%; in experiment [3], 1.49%; in experiment [4], 9.41%; in experiment [5], 2.71%; in experiment [6] it was 6.83%.

Consider `NCCCC(=O)N1CCN(C2CCNCC2)C(=O)C1`, for which the activity change, negative = inhibition is -0.26% (inactive) in experiment [1]; -0.497% in experiment [2]; -3.99% in experiment [3]; 1.59% in experiment [4]; -1.96% in experiment [5]; 0.025% in experiment [6].

In the case of `CCOC(=O)CC1(NC(=O)N2CCn3cccc3C2Cc2ccccc2)CCCCC1` (stereo not given), the activity change, negative = inhibition in experiment [1] was -25% (inactive); in experiment [2], -7.26%; in experiment [3] it was -5.73%; in experiment [4], -9.85%; in experiment [5] it was -17.7%; in experiment [6], -40.7%.

`O=C(c1ccc(C(F)(F)F)cc1)N1CCC2(COc3ccncc3[S+](=O)([O-])N2)C1` (stereo not given): the activity change, negative = inhibition in experiment [1] is -0.613% (inactive); in experiment [2] it was -4.6%; in experiment [3] it was -3.02%; in experiment [4], -0.962%; in experiment [5] it was -5.7%; in experiment [6] it was -0.429%.

In the case of `CCOc1ccccc1CN1C(=O)c2ccc(-c3ccco3)n2CC1(C)C(=O)NC1CCCCC1` (stereo not given), the activity change, negative = inhibition is 5.26% (inactive) in experiment [1]; -1.1% in experiment [2]; 0% in experiment [3]; 5.47% in experiment [4]; 3.87% in experiment [5]; 0.061% in experiment [6].

For `Cn1ccc(Nc2cc3c(cn2)CN(CCc2ccccc2)CCN3)n1`, the activity change, negative = inhibition in experiment [1] was -9.44% (active); in experiment [2] it was -10.2%; in experiment [3], -12.2%; in experiment [4], -92.8%; in experiment [5], -17.5%; in experiment [6], -56.1%.

`CC(C)Cn1c(=O)c2ccccc2n2c(=O)n(Cc3ccccc3)nc12`: the activity change, negative = inhibition in experiment [1] is 2.82% (inactive); in experiment [2] it was -1.72%; in experiment [3], 0%; in experiment [4], 6.83%; in experiment [5] it was -9.64%; in experiment [6] it was 0.863%.

For `COc1ccccc1NC(=O)CSc1nnc2[nH]c(=O)c(C(C)(C)C)nn12`, the activity change, negative = inhibition is 9.13% (inactive) in experiment [1]; 7.62% in experiment [2]; 0% in experiment [3]; 5.75% in experiment [4]; -0.804% in experiment [5]; -8.39% in experiment [6].

Take `COc1cc(NC(=O)Nc2cccc(CNC(=O)O[C@H]3CCOC3)c2)ccc1-c1cnco1`: the activity change, negative = inhibition in experiment [1] is -2.73% (active); in experiment [2], -16.2%; in experiment [3], 1.61%; in experiment [4], -89.1%; in experiment [5] it was -22.8%; in experiment [6] it was -6.4%.

In the case of `COCCn1c(=O)c(C(=O)N2CCN(C(C)=O)CC2)nc2cccnc21`, the activity change, negative = inhibition in experiment [1] is -9.78% (inactive); in experiment [2] it was -6.01%; in experiment [3], -10.4%; in experiment [4] it was -3.36%; in experiment [5] it was -14%; in experiment [6], -5.78%.

Consider `CCc1cccc(NC(=O)Cn2c(=O)oc3cc(S(=O)(=O)N4CCC(C)CC4)ccc32)c1`, for which the activity change, negative = inhibition in experiment [1] is 0.729% (inactive); in experiment [2], -4.13%; in experiment [3], 4.45%; in experiment [4] it was -8.18%; in experiment [5], -16.8%; in experiment [6] it was -14.1%.

In the case of `CN1CCCN(S(=O)(=O)c2cccs2)c2ccccc21`, the activity change, negative = inhibition in experiment [1] was -6.9% (inactive); in experiment [2], -11.1%; in experiment [3] it was -3.04%; in experiment [4], -16.1%; in experiment [5] it was -12.8%; in experiment [6] it was -18.8%.

Regarding `CC1CCC(Nc2nc3c(-c4cccc(F)c4)nnn3c3ccccc23)CC1` (stereo not given), the activity change, negative = inhibition was -4.07% (inactive) in experiment [1]; 0.278% in experiment [2]; 0% in experiment [3]; -0.849% in experiment [4]; -6.58% in experiment [5]; -5.44% in experiment [6].

(Values after PubChem BioAssay AID1745853 (National Center for Advancing Translational Sciences (NCATS), 2022).)
